# Data from PubChem BioAssay.
# The source made the active and inactive calls.
# Columns and labels:
# [1] = E. coli DRC41 culture turbidity changes, primary screen, E. coli filamentation inducer project, strain DRC41, OD650, 48 h (AID 1152);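 also: E. coli MC1000 strain DRC41 lacking acrAB efflux pump and sulA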; details: E. coli DRC41 (acrAB sulA), higher = more signal, called active from +8 up or from −8 down
# [2] = small-molecule binders of probe aLefty1, primary screen, biochemical, small-molecule microarray, 635/667 nm fluorescence (AID 1153); details: higher = more signal;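 also: score merges spot fluorescence with signal-to-noise ratio from the scanned slide images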
# [3] = PSAC antagonists in infected red cells, primary screen, cell-based, P. falciparum Indochina, OD700, 1 h (AID 1154); details: P. falciparum Indochina infected RBC osmotic lysis, higher = more signal, called active from +8 up or from −8 down
# [4] = PSAC antagonists in infected red cells, primary screen, cell-based, P. falciparum Indochina, OD700, 2 h (AID 1155);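 also: lysis reports solute entry through the parasite surface anion channel PSAC; channel blockers reduce lysis of infected cells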; details: P. falciparum Indochina infected erythrocytes, osmotic lysis OD700; higher = more signal, called active from +8 up or from −8 down
# [5] = osmotic lysis modulators in infected erythrocytes, primary screen, PSAC antagonist project, cell-based, P. falciparum Indochina, OD700, 3 h (AID 1156); details: higher = more signal, called active from +8 up or from −8 down
# [6] = PSAC antagonists in infected red cells, primary screen, cell-based, P. falciparum Indochina, OD700, 18 h (AID 1157); details: P. falciparum Indochina infected erythrocytes, osmotic lysis OD700, 18 h; higher = more signal, called active from +8 up or from −8 down
# [7] = modulators of S6 phosphorylation in cells, primary screen, cell-based, A549, cytoblot, luminescence, serum-stimulated (AID 1158); details: A549 phospho-S6 cytoblot, 5 h, higher = more signal;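 also: serum-stimulated A549 lung adenocarcinoma cells; signal is phosphorylated S6 detected by cytoblot immunostaining with HRP secondary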
# [8] = target: NADPH oxidase 2 (Homo sapiens) (UniProt P04839); experiment: NOX2-dependent H2O2 signal modulators, primary screen, NOX inhibitor project, cell-based, HEK293-NOX2, PMA-stimulated, Amplex Red fluorescence (AID 1159); details: 45 min, higher = more signal, called active from +8 up or from −8 down; also: test concentration not given here
# NADPH oxidase 2 (Homo sapiens), sequence (P04839 whole entry, looked up): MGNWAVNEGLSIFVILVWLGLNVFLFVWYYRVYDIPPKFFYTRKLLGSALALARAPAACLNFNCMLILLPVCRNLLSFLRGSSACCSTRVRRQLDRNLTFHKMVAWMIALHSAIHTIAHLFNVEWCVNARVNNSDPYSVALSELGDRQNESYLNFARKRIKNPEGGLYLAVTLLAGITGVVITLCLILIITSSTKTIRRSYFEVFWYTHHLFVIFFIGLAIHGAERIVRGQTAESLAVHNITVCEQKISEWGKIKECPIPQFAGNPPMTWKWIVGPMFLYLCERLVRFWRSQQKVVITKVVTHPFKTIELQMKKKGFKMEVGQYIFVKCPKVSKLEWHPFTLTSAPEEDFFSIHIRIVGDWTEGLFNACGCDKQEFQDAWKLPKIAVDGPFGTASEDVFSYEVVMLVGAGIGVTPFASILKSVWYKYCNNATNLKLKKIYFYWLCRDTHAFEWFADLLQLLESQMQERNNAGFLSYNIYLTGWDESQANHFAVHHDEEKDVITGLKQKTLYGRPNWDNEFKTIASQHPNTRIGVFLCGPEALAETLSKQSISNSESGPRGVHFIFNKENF
# [9] = target: NADPH oxidase 4 (Homo sapiens) (UniProt Q9NPH5); experiment: NOX4-dependent H2O2 signal modulators, primary screen, NOX inhibitor project, cell-based, HEK293-NOX4, tetracycline-induced, Amplex Red fluorescence (AID 1160); details: 45 min, higher = more signal, called active from +8 up or from −8 down
# NADPH oxidase 4 (Homo sapiens), sequence (Q9NPH5 whole entry, looked up): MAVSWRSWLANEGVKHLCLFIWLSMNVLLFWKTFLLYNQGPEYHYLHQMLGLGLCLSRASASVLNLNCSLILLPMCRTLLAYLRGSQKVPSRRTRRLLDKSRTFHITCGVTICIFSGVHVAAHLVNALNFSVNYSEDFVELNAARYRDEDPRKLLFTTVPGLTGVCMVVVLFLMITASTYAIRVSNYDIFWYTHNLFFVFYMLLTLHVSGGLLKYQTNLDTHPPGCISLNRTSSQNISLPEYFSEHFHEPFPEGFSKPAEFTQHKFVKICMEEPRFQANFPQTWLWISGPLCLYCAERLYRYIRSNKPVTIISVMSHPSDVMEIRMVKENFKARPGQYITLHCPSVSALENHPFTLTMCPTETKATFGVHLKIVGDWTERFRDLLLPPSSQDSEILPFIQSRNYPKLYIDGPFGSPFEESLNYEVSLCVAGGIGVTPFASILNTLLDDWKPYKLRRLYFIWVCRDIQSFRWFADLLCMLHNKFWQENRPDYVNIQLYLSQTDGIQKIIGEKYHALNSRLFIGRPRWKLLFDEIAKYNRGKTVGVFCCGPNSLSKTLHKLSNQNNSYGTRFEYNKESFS
# [10] = target: NADPH oxidase 5 (Homo sapiens) (UniProt Q96PH1); experiment: NOX5-dependent H2O2 signal modulators, primary screen, NOX inhibitor project, cell-based, HEK293-NOX5, Amplex Red fluorescence (AID 1161); details: HEK293-NOX5, ionomycin, 45 min, higher = more signal
# NADPH oxidase 5 (Homo sapiens), sequence (Q96PH1 whole entry, looked up): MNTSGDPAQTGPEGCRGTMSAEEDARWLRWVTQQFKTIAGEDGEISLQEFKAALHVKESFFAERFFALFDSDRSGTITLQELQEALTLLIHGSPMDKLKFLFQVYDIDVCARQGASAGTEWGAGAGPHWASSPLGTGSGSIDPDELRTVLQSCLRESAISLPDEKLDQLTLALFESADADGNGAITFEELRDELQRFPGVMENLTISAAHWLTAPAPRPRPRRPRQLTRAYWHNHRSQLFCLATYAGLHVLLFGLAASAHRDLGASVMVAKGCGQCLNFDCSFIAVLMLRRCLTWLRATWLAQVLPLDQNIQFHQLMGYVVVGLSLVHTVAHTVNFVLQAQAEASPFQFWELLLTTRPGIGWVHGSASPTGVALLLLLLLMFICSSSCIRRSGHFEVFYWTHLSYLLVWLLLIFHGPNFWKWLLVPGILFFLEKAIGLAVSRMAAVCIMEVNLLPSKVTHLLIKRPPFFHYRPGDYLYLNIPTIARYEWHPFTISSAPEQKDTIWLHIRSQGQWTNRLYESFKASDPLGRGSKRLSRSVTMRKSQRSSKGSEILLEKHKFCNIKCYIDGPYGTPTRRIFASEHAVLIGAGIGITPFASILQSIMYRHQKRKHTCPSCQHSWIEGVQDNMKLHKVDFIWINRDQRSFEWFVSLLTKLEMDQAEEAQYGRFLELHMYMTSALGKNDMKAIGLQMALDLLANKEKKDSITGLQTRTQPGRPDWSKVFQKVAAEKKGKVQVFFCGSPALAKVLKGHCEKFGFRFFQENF
# [11] = A549 cell viability effects, profiling panel, calcein-AM fluorescence, 48 h, basal (AID 1162); details: higher = more signal; also: test concentration not given here
# [12] = adipocyte viability effects, profiling panel, cell-based, 3T3-L1 adipocytes, calcein-AM fluorescence, 48 h, basal (AID 1163); details: 3T3-L1 adipocytes viability, higher = more signal; also: test concentration not given here
# [13] = HepG2 cell viability effects, profiling panel, calcein-AM fluorescence, 48 h, basal (AID 1164); details: higher = more signal; also: test concentration not given here
# [14] = MM1S cell viability effects, profiling panel, calcein-AM fluorescence, 48 h, basal (AID 1165); details: higher = more signal;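 also: viability of MM1S multiple myeloma cells under basal unstimulated conditions; test concentration not given here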
# [15] = basal RPMI8226 viability, no added stimulus, profiling panel, cell-based, calcein-AM fluorescence, 48 h, PK04 Diversity Set (AID 1166); details: RPMI8226 myeloma viability, higher = more signal;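 also: cells grown under basal conditions without added stimulus; test concentration not given here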
# [16] = basal HepG2 mitochondrial membrane potential changes, profiling panel, cell-based, JC-1 fluorescence, 24 h, 100 nL compound (AID 1167); details: higher = more signal; also: test concentration not given here
# [17] = basal 3T3-L1 adipocyte mitochondrial potential changes, profiling panel, cell-based, JC-1 fluorescence, 3T3-L1 adipocytes, 24 h, 100 nL compound (AID 1168); details: JC-1 mitochondrial fluorescence, higher = more signal, called active from +8 up or from −8 down; also: test concentration not given here
# [18] = basal RPMI8226 mitochondrial membrane potential changes, profiling panel, cell-based, JC-1 fluorescence, 24 h, 100 nL compound (AID 1169); details: RPMI8226 myeloma, JC-1 mitochondrial potential fluorescence, higher = more signal; also: test concentration not given here
# [19] = basal MM1S mitochondrial membrane potential changes, profiling panel, cell-based, JC-1 fluorescence, 24 h, 100 nL compound (AID 1170); details: higher = more signal; also: test concentration not given here
# [20] = A549 lung cancer cell viability effects, profiling panel, resazurin fluorescence, 24 h, PK04 Diversity Set (AID 1171); details: higher = more signal, called active from +8 up or from −8 down; also: test concentration not given here
SMILES,z-score [1],composite z-score [2],z-score [3],z-score [4],z-score [5],z-score [6],z-score [7],z-score [8],z-score [9],z-score [10],z-score [11],z-score [12],z-score [13],z-score [14],z-score [15],z-score [16],z-score [17],z-score [18],z-score [19],z-score [20]
CC(=O)OC[C@H]1O[C@@H](ON=C2[C@H]3CCn4c(=O)n(-c5ccccc5)c(=O)n4[C@H]3[C@H](O)[C@@H]3O[C@H]23)[C@H](OC(C)=O)[C@@H](OC(C)=O)[C@@H]1OC(C)=O,-0.132 (inactive),0.106,0.597 (inactive),0.454 (inactive),-0.258 (inactive),0.465 (inactive),-0.862,-0.186 (inactive),-0.47 (inactive),0.187,-0.0311,-1.14,0.707,-0.0928,-0.105,-0.506,-0.0849 (inactive),-0.0535,-0.64,-0.713 (inactive)
CCOC(=O)[C@H](CC(C)C)NC(=O)CCC1CC(OC(=O)NCc2ccc3c(c2)OCO3)CC2(CCCC(COC(=O)NCc3ccccc3)O2)O1 (stereo not given in full),-0.729 (inactive),0.0004,7.67 (inactive),0.795 (inactive),-0.626 (inactive),0.297 (inactive),-0.251,-0.398 (inactive),0.47 (inactive),0.202,-0.547,-0.654,-1.38,-3.45,-1.58,-0.439,0.195 (inactive),0.0575,0.277,1.06 (inactive)
CC(C)(C)N1C(=O)[C@H]2[C@H]3[C@H](O)[C@H](O)CC(=NOC[C@@H](O)COCc4ccco4)[C@@H]3CC[C@H]2C1=O,0.0978 (inactive),0.211,0.693 (inactive),-0.335 (inactive),-0.222 (inactive),-0.261 (inactive),-0.151,0.725 (inactive),-1.96 (inactive),-0.279,-0.535,0.935,-0.274,0.268,-1.63,-1.12,-0.243 (inactive),0.431,0.325,-0.0978 (inactive)
CCOC(=O)[C@H](CC(C)C)NC(=O)CCC1CC(OC(=O)NCc2ccc3c(c2)OCO3)CC2(CCCC(COC(=O)NCCc3ccccc3OC)O2)O1 (stereo not given in full),-1.08 (inactive),0.0437,-1.67 (inactive),-0.213 (inactive),-1.01 (inactive),-0.143 (inactive),-0.116,0.0807 (inactive),0.886 (inactive),1.24,-0.47,-0.837,0.0138,-1.32,-0.312,-0.828,-0.104 (inactive),-0.282,-0.501,1.06 (inactive)
C[C@]12CCC3c4ccc(OCC5CO5)cc4CCC3C1CC[C@@H]2O (stereo not given in full),-0.186 (inactive),-0.0011,24.3 (active),7.31 (inactive),0.269 (inactive),0.663 (inactive),0.25,1.44 (inactive),-1.42 (inactive),-1.74,0.45,0.277,0.266,-2.59,-1.06,1.15,0.121 (inactive),0.0313,-0.046,2.25 (inactive)
C[C@@H]1CC[C@H]2C(=O)N3[C@@H](CC[C@@H](C)[C@@H]3c3ccc(Br)cc3)C(=O)N2[C@H]1c1ccc(Br)cc1,-1.09 (inactive),-0.0099,4.4 (inactive),1.07 (inactive),0.121 (inactive),0.689 (inactive),0.448,1.79 (inactive),-1.8 (inactive),0.819,-0.569,-0.42,-0.0355,-2.69,-2.57,1.65,-0.76 (inactive),-0.22,1.41,0.632 (inactive)
CO[C@H]1COC(=O)CC=C[C@H](C)[C@H](OC)COC(=O)[C@@H](C)NC(=O)CC=C[C@@H]1C,-0.619 (inactive),-0.0939,-0.89 (inactive),-1.35 (inactive),-0.14 (inactive),-1.92 (inactive),-0.365,-0.677 (inactive),0.557 (inactive),0.197,-0.42,0.269,-0.642,0.0674,0.222,-0.66,-0.557 (inactive),-0.283,-0.248,0.691 (inactive)
CCCNC(=O)OC[C@H]1O[C@H](CCON=C2C[C@@H](O)[C@@H](O)[C@@H]3[C@@H]4C(=O)N(CC)C(=O)[C@@H]4CC[C@@H]23)C=C[C@@H]1Oc1ccc(OC)cc1,0.599 (inactive),0.186,1.69 (inactive),0.584 (inactive),-0.0328 (inactive),0.368 (inactive),-0.432,-0.708 (inactive),0.471 (inactive),-0.818,0.778,0.206,-0.652,-1.61,0.141,-1.18,-0.245 (inactive),0.195,-0.39,-0.454 (inactive)
CCOC(=O)NN=C1C[C@@H](O)[C@@H](O)[C@@H]2[C@@H]3C(=O)N(C[C@@H]4CCCO4)C(=O)[C@@H]3CC[C@H]12,0.138 (inactive),-0.147,-0.133 (inactive),-0.121 (inactive),-0.497 (inactive),-0.235 (inactive),0.0411,0.192 (inactive),0.433 (inactive),-0.468,-0.0295,0.127,-1.17,-0.0085,0.121,-0.686,-0.408 (inactive),-0.38,-0.229,0.159 (inactive)
CO[C@H]1COC(=O)[C@H](C)COC(=O)[C@@H](OCc2ccccc2)C=C[C@@H]1C,0.623 (inactive),-0.193,0.345 (inactive),0.0669 (inactive),-0.258 (inactive),0.0584 (inactive),0.893,-0.596 (inactive),0.603 (inactive),0.214,0.644,0.0582,0.392,0.493,-0.584,0.919,0.308 (inactive),-0.177,1.26,-0.0266 (inactive)
C[C@@H]1CC[C@H]2C(=O)O[C@@H](COc3ccc(C(C)(C)C)cc3)CN2[C@H]1c1ccc(Br)cc1,-0.113 (inactive),-0.103,1.25 (inactive),0.937 (inactive),-0.897 (inactive),0.588 (inactive),-0.261,-0.271 (inactive),0.562 (inactive),0.257,0.255,-0.076,0.0944,-1.26,-0.794,-1.31,-1.16 (inactive),-0.16,0.455,1.71 (inactive)
Cc1ccc(C(C)C)n1C(=O)OC(C)(C)C,-0.241 (inactive),-0.0934,-0.446 (inactive),-1.44 (inactive),-0.165 (inactive),-1.53 (inactive),1.04,-0.137 (inactive),0.209 (inactive),0.674,1.88,0.0856,0.577,0.547,0.228,-0.503,0.499 (inactive),0.68,0.196,-1.47 (inactive)
COC(=O)CC=C[C@@H](C)[C@@H](C=NOC[C@@H](C)[C@H](OCc1ccccc1)C(C)C)NS(=O)(=O)c1ccc(C)cc1,-0.795 (inactive),-0.0011,2.91 (inactive),0.988 (inactive),1.2 (inactive),0.808 (inactive),-0.222,0.787 (inactive),-0.183 (inactive),-1.19,0.0174,0.502,-0.692,-0.726,-0.96,-0.685,-2.09 (inactive),-0.129,-0.00529,0.0101 (inactive)
CC[C@@H](c1ccccc1)n1c(=O)n2n(c1=O)[C@H]1[C@H](O)[C@@H]3O[C@@H]3C(=NOCc3ccccc3)[C@H]1CC2,-1.08 (inactive),0.0004,2.18 (inactive),0.0656 (inactive),1.1 (inactive),0.454 (inactive),0.3,1.55 (inactive),-0.989 (inactive),1.21,-2.83,0.229,-3.76,-3.1,-3.84,0.517,-0.327 (inactive),-1.05,-1.68,-2.54 (inactive)
CCc1cc2c(nc1CC)CCN(CCC(C)=NOC[C@@H](C)[C@H](OCc1ccccc1)C(C)C)C2,-0.64 (inactive),-1.28,1.29 (inactive),-2.02 (inactive),0.513 (inactive),-2.16 (inactive),1.35,-2.3 (inactive),-0.642 (inactive),-4.09,1.58,0.546,1.43,-2,-0.584,2,1 (inactive),0.278,0.486,-0.445 (inactive)
CC(C)[C@@H](OCc1ccccc1)[C@H](C)C=NOC[C@@H](O)[C@H]1O[C@@H]2OC(C)(C)O[C@@H]2[C@H]1O,-1.74 (inactive),-0.25,0.0248 (inactive),-0.211 (inactive),0.122 (inactive),0.124 (inactive),-0.898,1.09 (inactive),-1.94 (inactive),0.165,-0.205,-0.132,-0.292,0.592,0.322,-0.719,-1.58 (inactive),0.13,0.461,-0.665 (inactive)
O=C1C=C[C@@H](O)[C@@H]2[C@@H]3C(=O)N(Cc4ccc5c(c4)OCO5)C(=O)[C@@H]3CC[C@@H]12,0.038 (inactive),-0.0061,1.26 (inactive),-0.0262 (inactive),-0.556 (inactive),0.379 (inactive),0.182,1.41 (inactive),-1.55 (inactive),-0.372,-0.0516,0.493,0.0311,-0.186,0.0706,-0.214,-0.0146 (inactive),0.0398,0.652,-0.701 (inactive)
CSCC[C@@H]1NC(=O)CC=C[C@@H](C)COC(=O)[C@H](C)COC1=O,0.832 (inactive),-0.321,-0.274 (inactive),-1.3 (inactive),-0.92 (inactive),-1.58 (inactive),2.08,-1.01 (inactive),0.384 (inactive),0.515,0.137,0.641,0.929,0.434,0.798,1.16,0.766 (inactive),0.0761,0.975,-0.365 (inactive)
